Source: PubChem BioAssay (National Center for Advancing Translational Sciences (NCATS))
In the library only some 9.4% were active in any assay of this set; here they are far more common.
SMN2 splice up: SMN2 splice variant enhancement; hit rate 2.8% among 210,000; Potency, µM (highest dose often 46.1 µM), usual class: activators; HEK293 SMN2-luciferase splicing reporter, luminescence, 30-36 h; AID 1458; note: nearly all actives have a fitted effect of over 55% in size
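HEK293 cells carry an SMN2 minigene-luciferase reporter in which exon 7 inclusion puts luciferase in frame. Cells were seeded at 2000 cells/well, attached for 10-12 hours, then exposed to compounds for 30-36 hours at 37C before ONE-Glo luminescence.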
FLuc modulator: firefly luciferase modulation, counter-screen for miR-21 project | hit rate 6.9% among 360,000 | P08659 | purified FLuc, Km substrates, luminescence inhibition | Potency, µM (series often up to 57.5 µM), usual class: inhibitors; note: nearly all actives have a fitted effect of over 55% in size
Target sequence (P08659 whole entry, looked up): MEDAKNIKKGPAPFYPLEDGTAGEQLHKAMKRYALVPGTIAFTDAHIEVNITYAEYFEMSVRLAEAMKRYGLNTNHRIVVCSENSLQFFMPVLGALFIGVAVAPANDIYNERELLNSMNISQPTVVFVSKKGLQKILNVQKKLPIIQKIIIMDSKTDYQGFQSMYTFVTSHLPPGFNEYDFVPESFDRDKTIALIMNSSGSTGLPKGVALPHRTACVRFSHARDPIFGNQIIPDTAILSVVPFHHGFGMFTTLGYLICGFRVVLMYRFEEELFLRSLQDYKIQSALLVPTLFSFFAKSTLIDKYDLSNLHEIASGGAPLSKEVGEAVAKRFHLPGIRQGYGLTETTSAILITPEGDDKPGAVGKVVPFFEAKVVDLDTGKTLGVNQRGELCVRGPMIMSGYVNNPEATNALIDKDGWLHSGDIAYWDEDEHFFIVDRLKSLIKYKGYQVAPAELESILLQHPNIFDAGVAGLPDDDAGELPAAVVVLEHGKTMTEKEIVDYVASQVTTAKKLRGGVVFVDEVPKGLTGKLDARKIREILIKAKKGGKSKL
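Purified P. pyralis luciferase (10nM final) with 10uM D-luciferin and 10uM ATP (Km levels) in 50mM Tris acetate pH 7.5, 10mM Mg acetate, 0.01% Tween-20, 0.05% BSA; qHTS 6-point titration, ~60 µM downward; luminescence read.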
ELG1 DNA repair: blocks ELG1-dependent DNA repair in HEK293T cells; HEK293T ELG1-luciferase reporter, luminescence, 16 h; DNA damage induced by 5-fluorouridine; AID 504467; hit rate 2.3% among 330,000; Potency, µM (highest dose often 46.1 µM), most hits filed as inhibitors; note: nearly all actives have a fitted effect of over 55% in size
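Luminescence from the luciferase reporter, measured 30 min after ONE-Glo reagent at room temperature, was the read-out. Beforehand, 2,000 cells per well were exposed for 16 hr at 37 °C to 5-fluorouridine together with compound or vehicle.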
ELG1 genotox: inducers of genotoxicity in HEK293T ELG1-luciferase cells; HEK293T ELG1-luciferase reporter, luminescence, 16 h; Potency, µM (top dose mostly 46 µM), usual class: activators; hit rate 1.3% among 330,000; AID 504466; note: nearly all actives have a fitted effect of over 60% in size
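ELG1-luciferase HEK293T cells, 2,000/well; compound pinned in; 16 hr, 37 °C, 5% CO2; ONE-Glo, 30 min RT; luminescence on CCD imager.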
NPC1 prom act: activators of NPC1 promoter; Huh7 NPC1 promoter luciferase reporter, 24 h; Potency, µM (series often up to 9.22 µM), actives largely listed as activators; hit rate 2.4% among 320,000; note: nearly all actives have a fitted effect of over 60% in size
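NPC1 promoter–luciferase Huh7 cells; 24 h compound; luminescence.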
Rab9 prom act: Rab9 promoter activation. Huh7 Rab9 promoter-luciferase reporter, luminescence, 24 h. Potency, µM (highest dose often 9.22 µM), actives largely listed as activators. hit rate 2.8% among 320,000; note: nearly all actives have a fitted effect of over 60% in size
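Stable Rab9-luc Huh7, 1500 cells/well, 2 h settle; cmpd in DMSO, 24 h, 37 °C/5% CO2; luciferase reagent 10 min RT; luminescence.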
Hits are given with their value; – = inactive; ? = inconclusive; · = no result given; [ ] = dose if it differs, or a comment. Calls come from the whole dose curve; as a rule, active = well fitted curve in the direction sought with a large enough effect; inconclusive = small, poorly fitted or top-dose-only effect, or another doubt; inactive = no such curve, though single readings can be large; an effect the other way counts as inactive or inconclusive.

SMILES	SMN2 splice up	FLuc modulator	ELG1 DNA repair	ELG1 genotox	NPC1 prom act	Rab9 prom act
O=c1c(-c2ccc3c(c2)OCCO3)coc2cc(OC3OC(CO)C(O)C(O)C3O)ccc12 (centres undefined)	·	11µM	?	?	0.56µM	0.5µM
COC(=O)c1sc(NC(=S)NC(=O)c2ccccc2F)nc1C	–	8.5µM	?	?	?	1µM
O=C(N/N=C/c1cccc(NC(=O)c2ccc(Cl)cc2)c1)c1ccc(O)cc1	·	1.3µM	?	–	2.5µM	4µM
CC(=O)N1CCN(C(=O)c2ccc3oc(CCCc4ccccc4)nc3c2)CC1	·	–	–	–[9.26 µM]	–	–
COCCSc1ncnc2c1oc1nc3c(cc12)COC(C)(C)C3	·	–	?	–	?	–
O=C(NC1CCCCC1)C(=S)N1CCCC1	–	–	–	–	–	–
COc1ccc(N(CC(=O)NCc2ccccc2Cl)S(=O)(=O)c2c(C)[nH]c(=O)[nH]c2=O)cc1	–	–	·	·	·	·
CCOC(=O)N1CCN(C(=O)c2ccc3oc(CCCc4ccccc4)nc3c2)CC1	·	6µM	?	?	1.6µM	1.6µM
COc1cccc(CNC(=O)Cn2c(=O)cc(C(F)(F)F)c3c(C)nn(C)c32)c1OC	·	–	·	·	·	·
Cc1nnc(NC(=O)c2cc(-c3ccco3)nc3ccccc23)s1	·	?	–	–	–	–
O=C(CCS(=O)(=O)c1nc(-c2ccc3c(c2)OCO3)cc(C(F)(F)F)n1)Nc1ccc(Br)cc1	–	–	·	·	·	·
Cc1ccc(C(=O)CCC(=O)Nc2ccccc2C)cc1C	·	–	?	–	–	–
Cc1nn(C(C)C(=O)NCc2cccc(F)c2)c(=O)c2c1sc1ccccc12 (centres undefined)	·	10.7µM	·	·	·	·
O=C(COC(=O)c1c2c(nc3ccccc13)CCCC2)c1cccs1	–	11µM	?	–	–	–
CC(=O)Nc1ccc(S(=O)(=O)N2CCN(Cc3ccccc3[N+](=O)[O-])CC2)cc1	–	–	9.2µM	–	–	–
CCOC(=O)c1cc(NC(=O)c2cnccn2)cc(C(=O)OCC)c1	–	–	–	–	–	–
CC(Oc1ccccc1)C(=O)Nc1ccc(OCc2cc(=O)n3ccsc3n2)cc1 (centres undefined)	–	–	·	·	·	·
COc1ccc(OCC(=O)Nc2cc(-c3nc4ccccc4o3)ccc2Cl)cc1	–	–	·	·	·	·
CCn1c(=O)cc(OCC(=O)NCCCN2CCC(C)CC2)c2ccccc21	–	–	?	16µM	–	–
CCOC(=O)c1cccc(NC(=O)c2cnccn2)c1	?	–	?	?	2.82µM	?
C/C(=N\O)C(C)(C)Nc1cccc(Br)c1	·	–	12µM	–	–	–
O=C1c2ccccc2-c2nc3ccccc3n21	·	15.1µM	?	–	–	?
CCCN(Cc1cc2cccc(C)c2[nH]c1=O)C(=O)c1cccc(Cl)c1	–	–	·	·	·	·
O=C(NC1CC(=O)N(c2ccccc2)C1)c1ccc(S(=O)(=O)N2CCCC2)cc1 (centres undefined)	·	–	·	·	·	·
COc1ccc(/C=C2\SC(=S)N(CC(=O)NCCO)C2=O)cc1	–	9.53µM	?	–	–	–
SMILES	SMN2 splice up	FLuc modulator	ELG1 DNA repair	ELG1 genotox	NPC1 prom act	Rab9 prom act
O=C(/C=C/c1cccs1)N1CCN(c2ccc(O)cc2)CC1	–	–	?	–	–	–
COc1ccc2nc(N/C(N)=N/S(C)(=O)=O)nc(C)c2c1	·	15µM	?	?	–	–
CC(=O)c1[nH]c(C)c(C(=O)NCc2ccc(Cl)cc2)c1C	·	–	·	·	·	·
Cc1occc1C(=O)NNC(=O)c1cccc(F)c1	–	–	?	–	–	–
Cc1ccc(NC(=O)CCNC(=O)c2ccc(Br)cc2)cc1S(=O)(=O)N1CCOCC1	·	–	?	–	–	–
CCn1c(C(=O)NCc2ccccc2C)cc2oc3ccccc3c21	?	–	·	·	·	·
C=CCN1C(=O)/C(=C\c2ccc(Cl)cc2)N=C1SCC(=O)NC1CCCCC1	–	–	–	–	–	–
Cc1ccc(N=Nc2ccc(O)c3ncccc23)cc1	–	–	?	?	–	–
O=C(Nc1ccccc1N1CCCC1)c1cc2ccccc2o1	22.4µM	7.57µM	?	–	?	–
Cc1cccc(NC(=O)c2sc3nc(N4CCOCC4)c4c(c3c2N)CC(C)(C)OC4)c1	–	–	·	·	·	·
Fc1ccccc1Nc1nc2ccccc2n2nnnc12	?	?	?	13µM	–	?
CC(C(=O)Nc1ccc(C(=O)O)cc1)N1C(=O)c2ccccc2C1=O (centres undefined)	–	–	–	–	–	–
Cc1sc2ncnc(N3CCC(C(=O)Nc4ccc(OC(F)F)c(Cl)c4)CC3)c2c1C	·	·	10µM	–	·	·
CC(C)c1ccc(NC2CCCN(C(=O)CSc3nncn3C)C2)cc1 (centres undefined)	·	–	–	–	–	–
COc1cccc(NC(=O)CCc2nnc3n(CC(C)C)c(=O)c4ccccc4n23)c1	–	–	·	·	·	·
Cc1ccc2[nH]c(C)c(/C=N/Nc3nc4ccccc4s3)c2c1	–	?	–	–	–	–
Cc1c(CCC(=O)N2CCC[C@H]2C(=O)O)c(=O)oc2cc3oc4c(c3cc12)CCCC4	·	12µM	?	?	–	–
COc1cc(/C=C2\COC/C(=C\c3ccc(O)c(OC)c3)C2=O)ccc1O	·	17µM	?	–	–	–
CC(/C=N/NC(=O)c1ccc(Br)cc1)=C\c1ccccc1	–	?	?	?	–	–[1.84 µM]
CC(C)(C)c1ccc(C(=O)NCCOc2ccccc2F)cc1	·	0.27µM	?	0.73µM	–	?
COc1ccc(N=Nc2ccc(N)nc2N)cc1	·	2.4µM	?	9.2µM	1µM	2.5µM
O=C(Nc1ccc2nc(-c3ccco3)[nH]c2c1)c1ccco1	–	7.6µM	?	16µM	?	?
Cc1cc(C)c2nc(NNC(=O)c3cc(=O)c4ccccc4o3)sc2c1	·	13.5µM	–	–	–	–
CC1=C(C(=O)Nc2ccc(C)cc2C)C(c2cc(Br)ccc2F)n2ncc(C(=O)Nc3ccc(C)cc3)c2N1 (centres undefined)	·	–	·	·	·	·
Cc1cnc(CNc2ncnc3ccc(-c4ccccc4C#N)cc23)cn1	–	·	·	·	·	·
SMILES	SMN2 splice up	FLuc modulator	ELG1 DNA repair	ELG1 genotox	NPC1 prom act	Rab9 prom act
OCC1CCCN(C(=S)Nc2ccc(OC(F)F)cc2)C1 (centres undefined)	·	16.9µM	?	?	–	–
O=C(/C=C/Nc1ccccc1)c1ccc(Cl)cc1Cl	·	0.38µM	?	0.92µM	0.35µM	0.5µM
COc1ccccc1-c1nnc(NC(=O)c2ccc3c(c2)OCO3)s1	?	–	–	–	–	–
CCC(=O)Nc1ccc2c(c1)ncn2-c1ccc(C)cc1	8.9µM	8.5µM	?	?	2.2µM	2.5µM
COc1ccc(-c2csc(N(C)C(=O)c3cccs3)n2)cc1	·	6µM	?	–	?	2.5µM
CCc1nc(SC)ncc1C(=O)NCc1cccc(Br)c1	·	–	·	·	·	·
COC(=O)C1CCN(C(=O)Nc2ccc(OC)cc2)CC1	–	–	–	–	–	–
